This passage reports inhibition results from PubChem BioAssay AID449762 (Southern Research Specialized Biocontainment Screening …, 2010).

In all, about 330,000 compounds went through this assay and about 1,900 (0.58%) were called active. Roughly 4% stayed inconclusive and do not appear here. A selection follows. Entries with a potency or affinity are not part of this list. Values without a mark were called inactive. No stated cut-off is given here; in the data, inconclusive means inhibition above about 70% without an active follow-up result; inactive means below that.

The assay in a line: M. tuberculosis growth inhibition, HTS (AID 449762).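 Further: bacterial growth assessed after seven days of incubation.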 The note with it: M. tuberculosis H37Rv growth inhibition, 7H9 media; at 25 µM; stronger effect = higher value.
Consider `CCc1cc[n+](C2=C([O-])c3ccccc3C(=O)/C2=N\S(=O)(=O)c2cccs2)cc1`, for which the inhibition (in general, the relative decrease from the control value, in per cent) was 2.09%. The figure for `O=C1/C(=N\S(=O)(=O)c2cccs2)C([n+]2ccccc2)=C([O-])c2ccccc21` is -2.62%.

With `CCCCC1(C(=O)OCC)CC(CN2CCOCC2)OC1=O` (stereo not given), the inhibition was -5.65%. The figure for `CN1CCN(c2ccc(NC(=O)c3cccs3)cc2)CC1` is 0.58%; for `COC(=O)C1=C(C)Nc2[nH]c(=S)[nH]c(=O)c2C1c1ccc(OC)cc1` (stereo not given) it is -7.09%; for `COc1cc(/C=N/Nc2nc(Nc3ccccc3)nc(N3CCCCC3)n2)ccc1OCC(=O)O` it is 58.2%.

For `O=C(O)COc1ccc(/C=N/Nc2nc(Nc3ccccc3)nc(N3CCCCC3)n2)cc1`, the inhibition was 23.6%. With `N/C(=N\OC(=O)CC1CCCCC1)c1ccc([N+](=O)[O-])cc1`, the inhibition is -1.51%. The figure for `CCCn1c(=N)c(C(=O)NCC2CCCO2)cc2c(=O)n3cccc(C)c3nc21` (stereo not given) is -2.2%.

For `CCOCCCn1c(=N)c(C(=O)NCc2ccc3c(c2)OCO3)cc2c(=O)n3cccc(C)c3nc21`, the inhibition was 68.2%. The figure for `Brc1ccc(-c2csc(-c3ccncc3)n2)cc1` is 36.4%. As to `Brc1ccc(-c2csc(Nc3nc(-c4ccc(Br)cc4)cs3)n2)cc1`, the inhibition is 8.54%. The figure for `Cc1ccc(NC(=S)N2CCN(c3ccccn3)CC2)c(C)c1` is 5.35%.

For the compound `Cc1c(N=NC2=C(O)CC(C)(C)CC2=O)cc2c(c1[N+](=O)[O-])C(C)(C)CC2(C)C`, the inhibition was 6%.

For `O=[N+]([O-])c1ccc(Nc2ccc(F)cc2)nc1`, the inhibition was -2.27%.

For the compound `NC(=O)c1ccc(NC(=O)COC(=O)c2cc3c(s2)CCC3)cc1`, the inhibition was 6.74%. The figure for `COc1ccc(NC(=O)COC(=O)c2cc3c(s2)CCC3)cc1` is 9.83%; for `CCN1CCN(c2nc(C)c3c(n2)CC(C)CC3=O)CC1` (stereo not given) it is 11.3%; for `COC(=O)c1ccc(COc2cc([N+](=O)[O-])cc3cccnc23)cc1` it is 3.92%.

Consider `COC(=O)c1ccc(COc2cc([N+](=O)[O-])cc3cccnc23)o1`, for which the inhibition is -2.4%.

As for `O=C(CN1c2ccccc2Sc2ccccc21)N/N=C/c1ccc(Cl)cc1Cl`, the inhibition was 4%.

As to `COc1ccccc1C(=O)NNC(=O)C12CC3CC(CC(C3)C1)C2`, the inhibition is -6.93%. Consider `Cc1cc(C)c2c(CN3CCN(Cc4ccccc4)CC3)cc(=O)oc2c1`, for which the inhibition was 0.88%.

For the compound `Cc1ccc2c(CN3CCN(Cc4ccccc4)CC3)cc(=O)oc2c1C`, the inhibition is 3.31%. The figure for `Fc1ccccc1N1CCN(C(c2ccncc2)c2nnnn2C2CCCC2)CC1` (stereo not given) is -0.2%. For `O=C(NCCO)c1cccc(S(=O)(=O)N2CCCCC2)c1`, the inhibition was -4.67%. In the case of `CC1CC(C)CN(C(=O)CN2C(=O)NC3(CCCCCC3)C2=O)C1` (stereo not given), the inhibition was 6.02%. The figure for `CC(=O)CSc1nsc(SCC(C)=O)c1C#N` is -3.69%; for `CSc1snc(SCC(N)=O)c1C#N` it is -0.39%. The figure for `COC(=O)CSc1nsc(SCC(=O)OC)c1C#N` is -0.76%; for `N#Cc1c(SCC(=O)OCc2ccccc2)nsc1SCC(=O)OCc1ccccc1` it is 14.1%; for `CCC(C)N(C(=O)COC(=O)c1nc2nc(C)cc(C)n2n1)C1CCS(=O)(=O)C1` (stereo not given) it is 5.26%. The figure for `CCCOc1ccc(CC2CCC(=O)NC2=O)cc1` (stereo not given) is 5.69%. Regarding `COc1ccc(CNS(=O)(=O)c2ccc3c(c2)NC(=O)C(C)S3)cc1` (stereo not given), the inhibition is 6.65%. The figure for `CCc1c(C)sc(NC(=S)N2CCN(S(C)(=O)=O)CC2)c1C(=O)OC` is 0.54%; for `CCc1c(C)sc(NC(=S)N2CC(C)OC(C)C2)c1C(=O)OC` (stereo not given) it is 3.86%. `CCN(CC(=O)NCc1ccc(Cl)cc1)C(=O)CN1C(=O)NC(C)(c2ccccc2)C1=O` (stereo not given): the inhibition is -3.75%. The figure for `CCOC(=O)C(C)NC(=O)c1cn(-c2ccc(OC)cc2)c(=O)c2ccccc12` (stereo not given) is 3.17%; for `CCC(C)NC(=O)c1cn(-c2cccc(OC)c2)c(=O)c2ccccc12` (stereo not given) it is 4.02%.

Consider `N#C/C(C(N)=O)=C1/SC=C(c2ccccc2)N1c1ccccc1`, for which the inhibition is -6.75%. The figure for `NS(=O)(=O)c1ccc(NC(=S)NC(=O)c2ccc(Br)o2)cc1` is -3.72%. The figure for `Cc1ccc(S(=O)(=O)NC(=O)Nc2ccc(C)cc2C)cc1` is -6.63%; for `Cn1c(=O)c2c(ncn2CC(=O)Nc2ccc(N3CCOCC3)cc2)n(C)c1=O` it is -5.62%; for `O=C(O)CN=CC1=C(O)CC(c2ccccc2)CC1=O` (stereo not given) it is 4.73%.

As to `N/C(Cc1ccc(Cl)cc1)=N\OC(=O)c1ccc2ccccc2c1`, the inhibition is 0.18%. The figure for `N/C(Cc1ccc([N+](=O)[O-])cc1)=N\OC(=O)c1ccc([N+](=O)[O-])cc1` is 44.8%; for `CCCCn1c(N)c(N(CCOC)C(=O)c2cccc(S(=O)(=O)N3CCCCCC3)c2)c(=O)[nH]c1=O` it is -2.07%; for `CC(=O)Oc1cccc(N2C(=O)c3ccccc3C2=O)c1` it is -13.4%. As for `CC(=O)Oc1ccc(C#C/C=C2\c3ccccc3C(=O)N2c2ccccc2)cc1`, the inhibition is 22.6%.

For `Cc1nc2c(cc1NC(=O)C(C)(C)C)nc(C)n2Cc1ccccc1`, the inhibition was -8.25%. The figure for `Nc1ccc2oc(-c3ccccc3Cl)cc(=O)c2c1O` is -3.11%; for `O=c1cc(-c2ccccc2Cl)oc2cccc(O)c12` it is 1.24%; for `COc1ccccc1N(CC(=O)NCCSC(C)(C)C)S(C)(=O)=O` it is 2.68%.

Take `COc1ccc2oc(C(=O)c3ccccc3)c(NC(=O)CN3CCN(C)CC3)c2c1`: the inhibition was 15.4%. The figure for `CN1CCN(CC(=O)Nc2c(C(=O)c3ccccc3)oc3ccccc23)CC1` is 3.75%; for `COC(C[C@@H]1O[C@H]1C(=O)COCc1ccccc1)OC` it is -5.79%; for `O=C(Cn1ccc([N+](=O)[O-])n1)NCc1cccnc1` it is 4.03%. The figure for `CCCCSC1(SCCCC)N=C(N)C2(C#N)C(c3ccccc3)NC(C)=CC12C#N` (stereo not given) is -0.17%; for `CCCC(=O)Nc1ccccc1NC(=O)CCC` it is 0.31%. The figure for `CCC(=O)Nc1cccc2ccccc12` is -0.62%.
